Results published in PubChem BioAssay AID624330 (Southern Research Specialized Biocontainment Screening …, 2012).
“And” between values parts separate entries of the source, which are not always exact repeats. Equal values may be shown once. The whole screen tested about 340,000 compounds, of which about 2,100 (0.62%) were called active.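 How the source made its calls: active means first-screen hits whose inhibition reached a set limit at any dose in the follow-up dose series; inconclusive means inhibition above the set first-screen limit but never retested; inactive means the rest.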 The list is a sample of the results. Potency and affinity values are given separately.

target: Rac GTPase-activating protein 1 (Homo sapiens) (UniProt Q9H0H5); assay: MgcRacGAP GTPase-activating activity inhibitors, confirmation, biochemical, ADP Hunter fluorescence, primary and confirmatory (AID 624330); conditions: MgcRacGAP-stimulated Rac1 GTP hydrolysis, at 30 µM, active compounds read high, GST-tagged Rac1 F28L mutant substrate;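 further: fluorescence reports GDP produced by GAP-driven GTP hydrolysis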
Sequence (Q9H0H5 whole entry, looked up): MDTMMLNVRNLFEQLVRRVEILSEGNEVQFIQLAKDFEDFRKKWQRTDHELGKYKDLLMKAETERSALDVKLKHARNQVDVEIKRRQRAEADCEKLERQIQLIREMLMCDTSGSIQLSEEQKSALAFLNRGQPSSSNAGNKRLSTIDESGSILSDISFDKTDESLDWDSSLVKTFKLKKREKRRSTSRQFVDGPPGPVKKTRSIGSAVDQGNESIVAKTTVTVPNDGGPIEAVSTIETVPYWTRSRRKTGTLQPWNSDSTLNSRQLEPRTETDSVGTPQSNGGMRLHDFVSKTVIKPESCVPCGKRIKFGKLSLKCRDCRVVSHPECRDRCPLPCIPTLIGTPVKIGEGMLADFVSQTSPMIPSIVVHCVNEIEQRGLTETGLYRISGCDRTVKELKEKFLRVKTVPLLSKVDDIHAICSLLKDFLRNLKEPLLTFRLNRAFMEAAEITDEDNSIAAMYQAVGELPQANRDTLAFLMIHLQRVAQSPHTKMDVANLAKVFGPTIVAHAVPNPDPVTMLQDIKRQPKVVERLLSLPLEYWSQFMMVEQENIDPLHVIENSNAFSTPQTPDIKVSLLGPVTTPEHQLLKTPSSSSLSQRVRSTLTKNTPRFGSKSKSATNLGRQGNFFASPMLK

inhibition, inactive:
COc1ccc(CC(=O)NNC(=O)c2cc(Cl)ccc2OC)cc1 -0.57%
CC(Oc1ccccc1)C(=O)NC1C(=O)N2C1SC(C)(C)C2C(=O)O (stereo not given) 6.29%
O=C1c2ccccc2C(=O)N1CSc1nnc(Nc2ccccc2F)s1 5.49%
Cc1nnc(Nc2ccccc2F)s1 8%
Cc1ccc(Nc2nc3ccccc3o2)cc1F 1.08%
Cc1nnc(Nc2ccc(Cl)cc2)s1 -3.99%
Cc1nc(CSc2nnc(Nc3cccc(C)c3C)s2)cs1 4.77%
COc1ccccc1Nc1nc(C)cs1 0.84% and 0.19%
COc1ccccc1Nc1ccc(Nc2ccccc2OC)nn1 -7.41%
Cc1cccc(Nc2nc3ccccc3s2)c1C 0.63%
Cc1cc(C)n(C(=O)c2c([N+](=O)[O-])cnn2C)n1 -7.87%
O=C(Cc1ccc(F)cc1)Nc1cccc2cccnc12 5.65%
Cc1ccc(Sc2cnccc2C#N)cc1 -14.2%
COC(=O)c1cc(C(=O)OCC(=O)N(C)C2CCS(=O)(=O)C2)cc([N+](=O)[O-])c1 (stereo not given) -3.52%
CC1Sc2ccc(S(=O)(=O)N3CCC(C(=O)NCCc4ccccc4)CC3)cc2NC1=O (stereo not given) 6.85%
COc1cc(C2NC(=O)NC(c3ccccc3)=C2C(C)=O)c(Br)c(Br)c1O (stereo not given) 25.1%
CCOC(=O)c1cc(NC(=O)C2C3C=CC(O3)C2C(=O)O)cc(C(=O)OCC)c1 (stereo not given) 6.71%
CN1CCN(S(=O)(=O)c2ccc(Oc3cccc(C(F)(F)F)c3)nc2)CC1 9.66%
O=c1c(Br)c(N2CCCCC2)cnn1-c1ccccc1 3.03%
CCc1cc(=O)oc2cc(OCC(=O)NCCN3CCOCC3)c(Cl)cc12 0.13%
CCOC(=O)c1sc(Nc2ccc(OCC)cc2)nc1C -3.93%
Cc1cc(=O)[nH]c(Nc2cccc(Cl)c2C)n1 3.14%
CCOc1ccc(Nc2nc3ccccc3c(=O)s2)cc1 4.2%
Clc1ccccc1Nc1nnc(-c2ccncc2)s1 12.4%
Cc1c(Cl)cccc1Nc1ccccc1C(=O)O 3.44%
Cc1ccc(Nc2nc3ccccc3s2)c(C)c1 7.17%
O=C(c1ccccc1)c1cnc(Nc2ccccc2Cl)s1 8.39%
Cc1ccc(Nc2nc3c(s2)CCC3)c(C)c1 9.23%
N#CC1(Nc2ccc(S(N)(=O)=O)cc2)CCCC1 2.96%
Cc1ccc2c(C(=O)CN3CCCCC3)c(C)[nH]c2c1 3.73%
COC(=O)c1cc(C(=O)Nc2nnc(C3CC3)s2)cc([N+](=O)[O-])c1 11.3%
O=C(CSc1ccc(Br)cc1)NCC1(N2CCCCC2)CCCCC1 5.48%
CCC1(CC)NC(=O)N(CC(=O)OC(C)C(=O)Nc2ccccc2OC)C1=O (stereo not given) 1.87%
COc1ccc(C(=O)N2CCC(CCC(=O)Nc3cccc(C)c3)CC2)cc1 5.31%
COc1ccc(N2CCC(CNC(=S)Nc3c(C)cc(C)cc3C)C2)cc1 (stereo not given) 23.7%
COc1ccc(N2CCC(CNC(=O)Nc3ccc(C)c(C)c3)C2)cc1 (stereo not given) 36.2%
CCc1cccc(C)c1NC(=S)NCC1CCN(c2ccc(OC)cc2)C1 (stereo not given) 26.6%
CCOc1ccc(NC(=O)NCC2CCN(c3ccc(OC)cc3)C2)cc1 (stereo not given) 5.23%
COc1ccc(N2CCN(C(=S)Nc3cccc(C)c3)CC2)cc1 14.2%
COc1ccc(N2CCC(CNC(=O)Nc3ccc(Cl)cc3)C2)cc1 (stereo not given) 23.3%
CCc1ccc(NC(=O)NCC2CCN(c3ccc(OC)cc3)C2)cc1 (stereo not given) 10.4%
COCC(C)n1c(C)cc(C(=O)CN2c3cccc4cccc(c34)S2(=O)=O)c1C (stereo not given) 6.1%
O=C(CN(Cc1ccc(Br)cc1)S(=O)(=O)c1ccccc1)NCc1ccccn1 11.6%
C/C(=N\NC(=O)CSc1nc2ccccc2s1)c1cccnc1 2.25%
COc1cc(OC)c(NC(=O)CCNS(=O)(=O)c2ccc3c(c2)CC(C)N3C(C)=O)cc1Cl (stereo not given) -10.2%
COc1cc(/C=N/NC(=O)c2c(C)nc3ccc(Cl)cn23)cc(OC)c1OC 0.19%
COc1ccc(NC(=O)c2ccc(CN3CCc4ccccc4C3)cc2)cc1OC 4.51%
COc1ccc(C(=O)/C=C/c2ccc(O)cc2)c(O)c1C/C=C(\C)CCC=C(C)C 1.5%
COc1ccc(C(=O)/C=C/c2ccc(O)cc2)c(O)c1CC=C(C)C 7.57%
CCCOc1ccc(OCCN2CCCC(C)C2)cc1 (stereo not given) 20%
O=C(CSc1ncnc2sccc12)NCc1ccc2c(c1)OCO2 4.24%
Nc1cccc([N+](=O)[O-])c1 0.03%
O=[N+]([O-])c1cccc(S(=O)(=O)c2cccc([N+](=O)[O-])c2)c1 4.34%
CN(C)c1ccc(/C=N/NC(=O)c2ccc3c(c2)OCO3)cc1 16.6%
Cc1c(F)cccc1NS(=O)(=O)c1ccc2c(c1)n(C)c(=O)c(=O)n2C -0.09%
Cc1c(CN2CCC(C(=O)Nc3cccc(-c4cccc(Cl)c4)c3)CC2)cnn1C 11.7%
Cn1c(SCc2ccccc2)nc2c1c(=O)[nH]c(=O)n2C -7.97%
C#CCNC(=O)C1=C[C@@H](C(C)(C)C)C[C@@H](OCc2ccc(CO)cc2)O1 7.54%
O=c1cc(-c2ccc(O)cc2)oc2cc(O)cc(O)c12 14.4%
O=c1cc(-c2ccccc2)oc2cccc(O)c12 0.53%
O=c1cc(-c2ccc(O)c(O)c2)oc2ccc3ccccc3c12 2.51%
COc1ccc(-c2cc(=O)c3c(O)cc(O)cc3o2)cc1 -5.2%
COc1cccc(/C=C/C(=O)OCC(=O)Nc2nnc(-c3ccccc3)o2)c1 4.25%
Cc1c(NC(=O)c2ccc(S(=O)(=O)Nc3ccccc3F)cc2)c(=O)n(-c2ccccc2)n1C 4.66%
Cc1c(C=O)c2ccccc2n1CC(=O)N1CCc2ccccc2C1 10.2%
O=C(CC(c1ccccc1)c1ccccc1O)NCc1ccco1 (stereo not given) 15.2%
O=S1c2ccccc2Oc2ccccc21 -3.3%
O=C1c2ccccc2OCOc2ccccc21 2.81%
CCCCn1c(CN2C(=O)c3ccccc3C2=O)nc2ccccc2c1=O 4.82%
CCOC(=O)C1CCCN(S(=O)(=O)c2ccc3ccccc3c2)C1 (stereo not given) 3.67%
CCOc1ccc(NC(=O)C(C)NC(=O)c2ccccc2Cl)cc1S(=O)(=O)N1CCCC1 (stereo not given) -0.23%
COC(=O)c1c(NC(=O)CSc2nccn2C)sc(C)c1C -3.2%
CCOC(=O)c1cc(NC(=O)CNCC(c2ccccc2)N(C)C)cc(C(=O)OCC)c1 (stereo not given) 16.1%
Cc1ccc(Cl)cc1NC(=O)CNCC(c1ccccc1)N(C)C (stereo not given) 30.3%
COc1ccc(Cl)cc1NC(=O)CNCC(c1ccccc1)N(C)C (stereo not given) 21.9%
COc1ccc(CCNC(=O)CSc2ccccc2)cc1OC -5.12%
COc1ccc(CCNC(=O)Cc2ccccc2)cc1OC 10%
Cc1cc(NC(=O)CNCC(c2ccccc2)N(C)C)c([N+](=O)[O-])cc1C (stereo not given) 13.9%
COc1ccc(C)cc1S(=O)(=O)N(C)CC(=O)N1CCC(C(N)=O)CC1 -7.33%
O=C(CSCC(=O)OCn1nnc2ccccc2c1=O)Nc1ccc(Cl)cc1 7.19%
CCc1nc(N2CCC3(CC2)OCCO3)c2nnn(Cc3ccccc3)c2n1 0%
CCCn1c(=NC(=O)CCS(=O)(=O)c2ccccc2)sc2cc(S(N)(=O)=O)ccc21 -5.12%
CCC(=O)N1CCC(c2ccc(OC)cc2)=N1 1.71%
CCC(=O)Nc1nnc(S(=O)(=O)N(CC)c2cc(C)cc(C)c2)s1 3.75%
Cc1ccn2c(NC3CCCC3)c(-c3ccsc3)nc2c1 13.1%
Cc1ccc2nc(-c3ccncc3)c(NC3CCCC3)n2c1 -17.4%
O=C(Nc1ccc(Cl)cc1)C1CCN(C(=O)c2cccs2)CC1 6.08%
Cc1ccc2occ(C(c3nnnn3Cc3ccccc3)N3CCOCC3)c(=O)c2c1 (stereo not given) 7.16%
O=C(NN=Cc1ccc(O)cc1)C(=O)NN=Cc1ccc(O)cc1 28.3%
O=C(NN=Cc1ccc(F)cc1)C1CC1 6.86%
C=C1CC(C(=O)N/N=C/c2ccccc2)C1 11.8%
O=[N+]([O-])c1ccc(C=NNC(=S)NN=Cc2ccc([N+](=O)[O-])cc2)cc1 -0.77%
O=C(Nc1cccc(NC(=O)c2ccco2)c1)c1ccc2c(c1)OCCO2 2.32%
O=C(Nc1ccc(NC(=O)c2ccc3c(c2)OCCO3)cc1)c1ccccc1 1.42%
O=C(NC1CCCCCC1)c1ccc[nH]c1=S 5.17%
COc1ccc(NC(=O)CSc2nnc3ccc(-c4cccnc4)nn23)c(OC)c1 -2.52%
COc1ccc(/C=N\N=C2/SC(CC(=O)O)C(=O)N2c2ccc(O)cc2)cc1 (stereo not given) 3.73%
COc1ccc(/C=N\N=C2/SC(CC(=O)O)C(=O)N2c2ccc(O)cc2)cc1OC (stereo not given) 2.46%
COc1ccc(/C=N/N=C2\SCC(=O)N2c2c(C)n(C)n(-c3ccccc3)c2=O)cc1OC 5.82%
O=C1CS/C(=N/N=C/c2ccccc2)N1c1ccc(O)cc1 8.23%
